# Measured values published in the supplement of paper PMC8728848.
# Shown is part of a subset that was picked to be rich in the strongest signals.
# B1: B725 (Bifidobacterium sp) (protein)
# chain: MNNTTRAVIATAAIGALLIPLAGCGNTTTSSGKTELTVWSWDASIDRAAKSFMKANPDITVKVSNVGSTEETYTALNNAAQAGSGLPDVTLIEYLAIPQFVHSDTLMDLSKVYNTAKLKDTFTPGTWNSVNINGGLYAMPADSGPMAYFYDKDVFDKAGISEPPTTWDEFYEDAKKIRATGSYITSDSGDAGLFNAMMWAMGGHAYKLNDDKLTINIAKDKGAQRFMDLWQKMRDEDLIDVHTKTWTDDWMKSLGDGSIASLISGAWMANNLLQGVPQATGKFRVALLPTIDGTPINGEYGGSGLAITKKIPDGKLDAAKKFVEYVTTNDEGIDARVSNGSFPATTKTLNQKDFLAKTTLRNTDGSDNEFFGGQKYNEIFSQAAKDVTGKWEFLPFEPYARSVYNDNMGSFFAGKTSFRTAADNWQKALKDYAKDQGFTVQ
# Tests used:
# Experiment in all cases: glycan array binding signal (z-score within array); higher = stronger binding
# Settings in all cases: glycan notation: IUPAC condensed, linker removed
# Fuc(a1-2)Gal = molecular target: Fuc(a1-2)Gal
# In short: (§1)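 Glycan array data came from 3228 arrays in the Consortium for Functional Glycomics database, and only arrays with an available protein sequence were kept. Glycan names were put into IUPAC-condensed notation, and columns mapping to the same glycan were averaged. The binding signal is a within-array Z-score, averaged across arrays of one protein sequence run at different concentrations or buffers and across linkers. A negative Z-score can be read as non-binding.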
# Fuc(a1-2)Gal(b1-3)GalNAc = molecular target: Fuc(a1-2)Gal(b1-3)GalNAc
# In short: as §1
# [1] = molecular target: Fuc(a1-2)Gal(b1-3)GlcNAc(b1-2)Man(a1-3)[Fuc(a1-2)Gal(b1-3)GlcNAc(b1-2)Man(a1-6)]Man(b1-4)GlcNAc(b1-4)[Fuc(a1-6)]GlcNAc
# In short: as §1
# [2] = molecular target: Fuc(a1-2)Gal(b1-3)GlcNAc6S
# In short: as §1
# Fuc(a1-2)Gal6S(b1-4)Glc = molecular target: Fuc(a1-2)Gal6S(b1-4)Glc
# In short: as §1
# [3] = molecular target: Fuc(a1-2)[Gal(a1-3)]Gal(b1-4)[Fuc(a1-3)]GlcNAc(b1-3)GalNAc
# In short: as §1
# [4] = molecular target: Fuc(a1-2)[Gal(a1-4)]Gal(b1-4)GlcNAc
# In short: as §1
# [5] = molecular target: Fuc(a1-2)[GalNAc(a1-3)]Gal(b1-4)Glc
# In short: as §1
# [6] = molecular target: Fuc(a1-2)[GalNAc(a1-3)]Gal(b1-4)[Fuc(a1-3)]GlcNAc
# In short: as §1
# [7] = molecular target: Fuc(a1-3)[Gal(b1-4)]GlcNAc(b1-3)Gal(b1-4)[Fuc(a1-3)]GlcNAc(b1-3)Gal(b1-4)[Fuc(a1-3)]GlcNAc
# In short: as §1
# [8] = molecular target: Fuc(a1-3)[Gal(b1-4)]GlcNAc(b1-3)GalNAc
# In short: as §1
# Fuc(b1-3)GlcNAc = molecular target: Fuc(b1-3)GlcNAc
# In short: as §1
# [9] = molecular target: Gal(a1-3)Gal(b1-4)GlcNAc(b1-2)Man
# In short: as §1
# [10] = molecular target: Gal(a1-3)Gal(b1-4)GlcNAc(b1-3)GalNAc
# In short: as §1
# [11] = molecular target: Gal(b1-3)[Fuc(a1-4)]GlcNAc(b1-3)Gal(b1-4)[Fuc(a1-3)]GlcNAc
# In short: as §1
# [12] = molecular target: Gal(b1-3)[GlcNAc(b1-6)]GalNAc
# In short: as §1
# [13] = molecular target: Gal(b1-4)GalNAc(a1-3)[Fuc(a1-2)]Gal(b1-4)GlcNAc
# In short: as §1
# [14] = molecular target: Gal(b1-4)GlcNAc(b1-2)Man(a1-3)[Gal(b1-4)GlcNAc(b1-2)Man(a1-6)]Man(b1-4)GlcNAc(b1-4)[Fuc(a1-6)]GlcNAc
# In short: as §1
# [15] = molecular target: Gal(b1-4)GlcNAc(b1-2)Man(a1-3)[Gal(b1-4)GlcNAc(b1-2)Man(a1-6)][Gal(b1-4)GlcNAc(b1-4)]Man(b1-4)GlcNAc(b1-4)[Fuc(a1-6)]GlcNAc
# In short: as §1
# [16] = molecular target: Gal(b1-4)GlcNAc(b1-3)Gal(b1-4)Glc
# In short: as §1
# [17] = molecular target: Gal(b1-4)GlcNAc(b1-3)Gal(b1-4)GlcNAc(b1-3)Gal(b1-4)GlcNAc
# In short: as §1
# [18] = molecular target: Gal(b1-4)GlcNAc(b1-3)Gal(b1-4)GlcNAc(b1-3)Gal(b1-4)GlcNAc(b1-2)Man(a1-3)[Gal(b1-4)GlcNAc(b1-3)Gal(b1-4)GlcNAc(b1-3)Gal(b1-4)GlcNAc(b1-2)Man(a1-6)]Man(b1-4)GlcNAc(b1-4)GlcNAc
# In short: as §1
# [19] = molecular target: Gal(b1-4)GlcNAc(b1-3)Gal(b1-4)GlcNAc(b1-3)Gal(b1-4)GlcNAc(b1-2)Man(a1-3)[Gal(b1-4)GlcNAc(b1-3)Gal(b1-4)GlcNAc(b1-3)Gal(b1-4)GlcNAc(b1-2)Man(a1-6)]Man(b1-4)GlcNAc(b1-4)[Fuc(a1-6)]GlcNAc
# In short: as §1
# [20] = molecular target: Gal(b1-4)GlcNAc(b1-3)Gal(b1-4)GlcNAc(b1-3)Gal(b1-4)GlcNAc(b1-2)[Gal(b1-4)GlcNAc(b1-3)Gal(b1-4)GlcNAc(b1-3)Gal(b1-4)GlcNAc(b1-6)]Man(a1-6)[Gal(b1-4)GlcNAc(b1-3)Gal(b1-4)GlcNAc(b1-3)Gal(b1-4)GlcNAc(b1-2)Man(a1-3)]Man(b1-4)GlcNAc(b1-4)[Fuc(a1-6)]GlcNAc
# In short: as §1
# [21] = molecular target: Gal(b1-4)GlcNAc(b1-3)Gal(b1-4)GlcNAc(b1-3)Gal(b1-4)GlcNAc(b1-3)Gal(b1-4)GlcNAc(b1-2)Man(a1-3)[Gal(b1-4)GlcNAc(b1-3)Gal(b1-4)GlcNAc(b1-3)Gal(b1-4)GlcNAc(b1-3)Gal(b1-4)GlcNAc(b1-2)Man(a1-6)]Man(b1-4)GlcNAc(b1-4)GlcNAc
# In short: as §1
# [22] = molecular target: Gal(b1-4)GlcNAc(b1-3)Gal(b1-4)GlcNAc(b1-3)Gal(b1-4)GlcNAc(b1-3)Gal(b1-4)GlcNAc(b1-2)Man(a1-3)[Gal(b1-4)GlcNAc(b1-3)Gal(b1-4)GlcNAc(b1-3)Gal(b1-4)GlcNAc(b1-3)Gal(b1-4)GlcNAc(b1-2)Man(a1-6)]Man(b1-4)GlcNAc(b1-4)[Fuc(a1-6)]GlcNAc
# In short: as §1
# [23] = molecular target: Gal(b1-4)GlcNAc(b1-3)Gal(b1-4)GlcNAc(b1-3)Gal(b1-4)GlcNAc(b1-3)Gal(b1-4)GlcNAc(b1-2)[Gal(b1-4)GlcNAc(b1-3)Gal(b1-4)GlcNAc(b1-3)Gal(b1-4)GlcNAc(b1-3)Gal(b1-4)GlcNAc(b1-6)]Man(a1-6)[Gal(b1-4)GlcNAc(b1-3)Gal(b1-4)GlcNAc(b1-3)Gal(b1-4)GlcNAc(b1-3)Gal(b1-4)GlcNAc(b1-2)Man(a1-3)]Man(b1-4)GlcNAc(b1-4)[Fuc(a1-6)]GlcNAc
# In short: as §1
# [24] = molecular target: Gal(b1-4)GlcNAc(b1-3)Gal(b1-4)GlcNAc(b1-3)Gal(b1-4)GlcNAc(b1-3)Gal(b1-4)GlcNAc(b1-3)Gal(b1-4)GlcNAc(b1-2)Man(a1-3)[Gal(b1-4)GlcNAc(b1-3)Gal(b1-4)GlcNAc(b1-3)Gal(b1-4)GlcNAc(b1-3)Gal(b1-4)GlcNAc(b1-3)Gal(b1-4)GlcNAc(b1-2)Man(a1-6)]Man(b1-4)GlcNAc(b1-4)[Fuc(a1-6)]GlcNAc
# In short: as §1
# [25] = molecular target: Gal(b1-4)GlcNAc(b1-3)Gal(b1-4)GlcNAc(b1-3)Gal(b1-4)GlcNAc(b1-3)Gal(b1-4)GlcNAc(b1-3)Gal(b1-4)GlcNAc(b1-2)[Gal(b1-4)GlcNAc(b1-3)Gal(b1-4)GlcNAc(b1-3)Gal(b1-4)GlcNAc(b1-3)Gal(b1-4)GlcNAc(b1-3)Gal(b1-4)GlcNAc(b1-6)]Man(a1-6)[Gal(b1-4)GlcNAc(b1-3)Gal(b1-4)GlcNAc(b1-3)Gal(b1-4)GlcNAc(b1-3)Gal(b1-4)GlcNAc(b1-3)Gal(b1-4)GlcNAc(b1-2)Man(a1-3)]Man(b1-4)GlcNAc(b1-4)[Fuc(a1-6)]GlcNAc
# In short: as §1
# [26] = molecular target: Gal(b1-4)GlcNAc(b1-3)Gal(b1-4)GlcNAc(b1-3)Gal(b1-4)GlcNAc(b1-3)Gal(b1-4)GlcNAc(b1-3)Gal(b1-4)GlcNAc(b1-3)Gal(b1-4)GlcNAc(b1-2)Man(a1-3)[Gal(b1-4)GlcNAc(b1-3)Gal(b1-4)GlcNAc(b1-3)Gal(b1-4)GlcNAc(b1-3)Gal(b1-4)GlcNAc(b1-3)Gal(b1-4)GlcNAc(b1-3)Gal(b1-4)GlcNAc(b1-2)Man(a1-6)]Man(b1-4)GlcNAc(b1-4)GlcNAc
# In short: as §1
binder,measurement,setting,value
B1,glycan array binding signal (z-score),Fuc(a1-2)Gal,-0.221
same,glycan array binding signal (z-score),Fuc(a1-2)Gal(b1-3)GalNAc,-0.216
same,glycan array binding signal (z-score),[1],-0.181
same,glycan array binding signal (z-score),[2],-0.234
same,glycan array binding signal (z-score),Fuc(a1-2)Gal6S(b1-4)Glc,-0.199
same,glycan array binding signal (z-score),[3],-0.208
same,glycan array binding signal (z-score),[4],-0.23
same,glycan array binding signal (z-score),[5],-0.222
same,glycan array binding signal (z-score),[6],-0.217
same,glycan array binding signal (z-score),[7],-0.21
same,glycan array binding signal (z-score),[8],-0.216
same,glycan array binding signal (z-score),Fuc(b1-3)GlcNAc,-0.226
same,glycan array binding signal (z-score),[9],-0.214
same,glycan array binding signal (z-score),[10],-0.225
same,glycan array binding signal (z-score),[11],-0.203
same,glycan array binding signal (z-score),[12],-0.224
same,glycan array binding signal (z-score),[13],-0.218
same,glycan array binding signal (z-score),[14],-0.204
same,glycan array binding signal (z-score),[15],-0.231
same,glycan array binding signal (z-score),[16],6.34
same,glycan array binding signal (z-score),[17],6.94
same,glycan array binding signal (z-score),[18],5.11
same,glycan array binding signal (z-score),[19],4.38
same,glycan array binding signal (z-score),[20],7.51
same,glycan array binding signal (z-score),[21],5.3
same,glycan array binding signal (z-score),[22],4.85
same,glycan array binding signal (z-score),[23],6.73
same,glycan array binding signal (z-score),[24],4
same,glycan array binding signal (z-score),[25],5.49
same,glycan array binding signal (z-score),[26],8.21
